In PubChem BioAssay AID504465 (National Center for Advancing Translational Sciences (NCATS), 2011) one finds Potency data, which are given here for 26 compounds.

Screen size: about 2,100 compounds; about 210 (10%) were called active. Another 53% or so got no clear call; they are omitted. The call rests on the fitted dose curve; in most records, active means well fitted inhibition curve with a large enough effect; inconclusive means small, poorly fitted or top-dose-only effect, or effect the other way; inactive means no such curve, though single readings can be large or run the other way. The list shows a part of the results. Where a call stands in place of a potency, no number is given.
Potency means the concentration at half of the fitted maximal effect.

A short description of the test: IN Cell qHTS Assay for Inhibitors of the mTORC1 Signaling Pathway in MEF (Tsc2-/-, p53-/-) Cells: Sytravon. Further: nearly all actives have a fitted effect of over 60% in size. The conditions noted are these: phospho-rpS6 immunofluorescence, 24 h; series mostly up to 38.3 µM. The procedure, abridged:
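Tsc2-/-, p53-/- MEFs (empty-vector) treated with compound 24 h at 37 degree Celsius, then fixed and stained for phospho-rpS6 Ser235/236 (Alexa-488) plus Hoechst. Reported as % positive cells, thresholds set against 7.5 nM rapamycin and DMSO wells.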
For `Cc1cccc(C2C=C(c3ccc(C)c(C)c3)Nc3nnnn32)c1` (stereo unspecified), the Potency entry was “inactive”. For the compound `COc1cc(C(=O)n2nc(C)c(Sc3ccc(Cl)cc3)c2C)cc(OC)c1OC`, the Potency was 11.7 µM (active).

For `CC(C)c1cnc2c(c1SCC(=O)c1ccc(Cl)cc1)c(=O)n(C)c(=O)n2C`, the Potency entry was “inactive”. On to `COc1ccc(OC)c(NC(=O)c2c(NCc3ccc(C)o3)sc3c2CCCCC3)c1`, for which the Potency result was “inactive”.

With `CCOc1cc(CNC(=O)c2ccc(C)c(NC(=O)c3nsc4ccccc34)c2)ccc1OC`, the Potency entry is “inactive”. With `CCc1ccc(Oc2nc3c(C)cccn3c(=O)c2/C=C(\C#N)c2nc3ccccc3[nH]2)cc1` the entry was “inactive”; with `CCCc1ccc(NC(=O)C2CCN(c3cnccn3)CC2)cc1`, “inactive”. Regarding `O=C(COC(=O)c1cccc(NC(=O)c2ccc(Br)cc2)c1)c1ccc(Br)cc1`, the Potency entry is “inactive”. In the case of `CCc1ccc(NC(=O)c2ccc(F)c(S(=O)(=O)NCc3ccc(Cl)c(Cl)c3)c2)cc1` it was “inactive”; in that of `Cc1ccc(-c2nc(-c3cccs3)c(-c3cccs3)[nH]2)cc1`, “inactive”. In the case of `COc1ccc(N2CC(c3nc(-c4cc(OC)c(OC)c(OC)c4)no3)CC2=O)cc1Cl` (stereo unspecified) it was “inactive”; in that of `CCN(CC)S(=O)(=O)c1ccc2oc(C(=O)NCc3ccccc3OC)c(C)c2c1`, “inactive”. As to `CCS(=O)(=O)N1CC(=O)N(c2ccc(Cl)cc2C)C(C)(C(=O)NC2CCCCC2)C1` (stereo unspecified), the Potency result was “inactive”. For `CCSc1oc(-c2ccc(F)cc2)nc1S(=O)(=O)c1ccc(C)cc1`, the Potency entry was “inactive”. For the compound `O=C(Cn1c(=O)c2ccccc2n(CC(=O)Nc2ccc(Cl)cc2)c1=O)NCCc1ccccc1`, the Potency is 14.7 µM (active).

With `CCc1ccc(C(=O)CC2(O)C(=O)N(Cc3ccc(C)cc3)c3ccccc32)cc1` (stereo unspecified), the Potency entry was “inactive”. In the case of `CCN1CCOC(=O)C1CC(=O)Nc1ccc(Br)cc1` (stereo unspecified) it was “inactive”; in that of `CC(C(=O)NCc1cccc(Br)c1)n1ncn2cccc2c1=O` (stereo unspecified), 1.47 µM (active).

Consider `Cc1ccccc1NC(=O)Cn1c(=O)n(CCCCCC(=O)NCc2ccc3c(c2)OCO3)c(=O)c2sccc21`, for which the Potency result was “inactive”. As for `Cc1ccc(-c2csc(-c3cc4c([nH]c3=O)CC(c3ccccc3)CC4=O)n2)cc1` (stereo unspecified), the Potency entry is “inactive”. In the case of `COc1ccc(C(=O)Nc2ccc3oc(-c4ccc5ccccc5c4)nc3c2)cc1Br` it was 13.1 µM (active). In the case of `COc1ccc(CCNC(=O)CCc2cn(Cc3ccc(F)cc3)c3ccccc23)cc1OC` it was “inactive”; in that of `NC(=O)CSc1nc2ccc(NC(=O)COc3ccccc3Cl)cc2s1`, “inactive”; in that of `Cc1cccc(C)c1NC(=O)c1cc(S(=O)(=O)N2CCCc3ccccc32)ccc1F`, “inactive”. Turning to `COc1ccc(-c2cc(C(F)(F)F)nc(S(C)(=O)=O)n2)cc1`, the Potency was 11.7 µM (active).

On to `O=C(Cn1cc(S(=O)(=O)Cc2cccc(Cl)c2)c2ccccc21)Nc1ccccc1C(F)(F)F`, for which the Potency result was “inactive”.
